HCMV antiviral: inhibitors of human cytomegalovirus | HFF cells, HCMV-luciferase reporter, 72 h; active compounds read low | activity change, negative = inhibition, % at 57.5 µM | 410,000 tested, 4.5% active | AID 1259415; in the data active = activity change below about -60%; inconclusive = no clear call, values can overlap the other calls; inactive = above about -39%
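Human foreskin fibroblasts infected with luciferase-reporter HCMV at MOI 1 PFU/cell, compounds at two doses. Luciferase measured 72 h post infection; normalized to buffer-only basal and Salinomycin (10uM) controls.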
SARS PLpro yeast: SARS-CoV PLP inhibition in yeast; S. cerevisiae expressing SARS-CoV PLpro, growth rescue; Potency, µM (top dose mostly 32.9 µM), most hits filed as activators; 330,000 tested, 0.19% active; AID 485353; calls by dose curve; also: nearly all actives have a fitted effect of over 55% in size
Lassa entry inh: Lassa virus entry inhibition. 300,000 tested, 1.2% active. Potency, µM (titrated, usually from 37.9 µM), actives largely listed as inhibitors. AID 540256. Lassa virus pseudotype entry inhibition, cell reporter; calls by dose curve; tested in HEK293 cells; also: nearly all actives have a fitted effect of over 50% in size
FMDV inh: antivirals against foot and mouth disease virus; FMDV antiviral cell-based qHTS; Potency, µM (series often up to 57.9 µM), hits mostly inhibitors; 410,000 tested, 1.2% active; calls by dose curve; tested in HEK293T cells; also: read-out not given here; nearly all actives have a fitted effect of over 45% in size
HCV inh: inhibitors of hepatitis C virus infection | Huh7.5.1 HCVcc-Cre infection, luciferase reporter, 44 h | Potency, µM (series often up to 41.8 µM), actives largely listed as inhibitors | 340,000 tested, 3.4% active; active = well fitted inhibition curve with a large enough effect; inconclusive = small, poorly fitted or top-dose-only effect, or another doubt; inactive = no such curve, though single readings can be large or run the other way
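Infectious HCVcc-Cre (~0.5 moi) was added to cells just after compound, with cells seeded 4 h earlier at 1,000 per well. Luciferase activity after 44 h culture reported infection; substrate was incubated 15 min at room temperature before reading.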
MARV entry inh: Marburg virus entry inhibition; Marburg virus pseudotyped entry inhibition, cell reporter; Potency, µM (doses to about 37.8 µM), most hits filed as inhibitors; 300,000 tested, 1.8% active; AID 540276; calls by dose curve; tested in HEK293 cells
A number is an active result; - = inactive; ? = inconclusive; . = no result shown; ! = repeats disagree. Sampled rows, rich in hits. Any-hit rate of the full collection: about 8%.

SMILES	HCMV antiviral	SARS PLpro yeast	Lassa entry inh	FMDV inh	HCV inh	MARV entry inh
O=C(Nc1cccc(C(=O)NC2CC2)c1)c1ccc(Cl)c(S(=O)(=O)N2CCOCC2)c1	-	-	.	?	?	.
O=C(CCSCc1cccc(Cl)c1)N1CCN(c2ccc(Cl)cc2)CC1	-63.3	.	?	-	.	.
CCOC(=O)Cc1c(C(=O)OCC)nnc2c(-c3ccccc3)c(C)nn12	-	.	-	-	.	-
CCOc1ccccc1CNC(=O)Cn1nc(C)c2nn(-c3ccc(Cl)cc3)c(C)c2c1=O	?	.	-	?	.	.
Cc1ccc(/C=C2/C(=O)NC(=O)N(CCc3ccc(F)cc3)C2=O)o1	-	?	-	25.1µM	-	?
O=C1CCCCC1Sc1nnc(-c2ccc3c(c2)OCO3)o1 (stereo not given)	?	-	?	4µM	-	5.6µM
COC(=O)c1ccc(-n2c(C)cc(C(=O)COC(=O)CNS(=O)(=O)c3ccc(C)cc3)c2C)cc1	-	-	-	-	-	-
Cc1ccc(C)c(N2CCN(CCCNC(=O)C3COc4ccccc4C3)CC2)c1 (stereo not given)	-	.	-	-	.	.
CC(=O)Nc1ccc(S(=O)(=O)N2CCC(n3c(C(F)(F)F)nc4cccnc43)CC2)cc1	-	.	-	-	.	.
COc1ccc(C)cc1NC(=O)N1CCN(S(=O)(=O)c2ccc3c(ccn3C)c2)CC1	-	.	-	-	.	.
COc1ccc(OC)c(CC(=O)Nc2cc(S(=O)(=O)N3CCCCC3)ccc2C)c1	-	-	.	-	?	.
CCCCCNC(=O)C1CCC(Cn2c(=O)c3sccc3n(CC)c2=O)CC1 (stereo not given)	-	.	-	-	.	.
N/C(=N\OC(=O)c1cccc(Cn2cc(C(F)(F)F)ccc2=O)c1)c1ccc(Cl)cc1	-64.5	-	-	?	-	-
COc1ccccc1OCC(=O)c1[nH]c(C)c(C(C)=O)c1C	-	-	?	20µM	?	?
Cc1nn(-c2ccccc2)c(C)c1C(=O)OCc1ccc(C#N)cc1	-	-	.	-	13µM	.
COc1ccc(C(=O)N=c2sc3c(C)ccc(OC)c3n2C)cc1OC	-	-	.	-	16µM	.
COc1ccc2c(c1)c(=O)c(S(=O)(=O)c1ccc(C)c(C)c1)cn2CC(=O)Nc1ccccc1	-	.	-	-	.	?
O=S1(=O)c2ccc(Br)cc2N2CCC[C@H]2CN1Cc1ccccc1	-	-	.	-	?	.
OC(COc1ccccc1)CN1CCC(Cc2ccccc2)CC1 (stereo not given)	-	-	?	-	-	?
COc1cc(S(=O)(=O)NCCc2c(C)[nH]c3ccccc23)c(C)cc1C	-103	.	?	-	.	?
C/C(Cl)=C\Cn1c(O)c(N=NC(N)=S)c2ccccc21	-	-	-	?	-	10µM
CCc1ncn(CCc2ccccc2OC)c1C(C)C	-	.	.	-	.	.
O=C(Nc1cc(Cl)cc(Cl)c1)c1ccc(F)c(S(=O)(=O)N2CCc3ccccc32)c1	-96	.	-	?	.	.
O=c1[nH]c2ccccc2n1CCCSCCCn1c(=O)[nH]c2ccccc21	-66	-	?	20µM	?	?
O=[N+]([O-])c1ccc(N2CCN(c3ccc([N+](=O)[O-])cc3CO)CC2)c(CO)c1	-66	-	-	?	3.2µM	-
SMILES	HCMV antiviral	SARS PLpro yeast	Lassa entry inh	FMDV inh	HCV inh	MARV entry inh
CCOC(=O)[C@]12Cc3c(cc(OC)c(OC)c3OC)[C@H]1N(Cc1ccccc1)C(=O)c1cc(F)c(F)cc12	-61.4	.	.	-	.	.
CCOc1ccccc1N(C)C(=O)Cn1nc(Cc2ccncc2)c2ccccc2c1=O	-	.	-	-	.	?
Cc1ccc(C(=O)NCC(c2ccc3c(c2)OCO3)N2CCN(c3ccc(F)cc3)CC2)cc1 (stereo not given)	-	.	?	?	.	.
O=C(N/N=C/c1ccc(OC(=O)c2ccccc2)cc1)c1ccc(CN2CCOCC2)cc1	-	-	-	?	-	?
CCOC(=O)CS(=O)(=O)c1nc(-c2ccccc2)cc(C(F)(F)F)n1	-102.6	-	?	22.4µM	?	?
Cc1cc(C)c2c(N)c3ccccc3nc2n1	-108	-	-	-	?	?
O=C(O)/C=C\C(=O)Nc1cccc(NC(=O)c2ccccc2)c1	-	-	-	-	-	-
O=S(=O)(Nc1cccc(F)c1)c1ccc2[nH]c3c(c2c1)CCCCC3	-	.	-	-	.	.
COc1ccc2cc(-c3c(-c4ccncc4)nc(-c4ccc(S(C)(=O)=O)cc4C)n3C)ccc2c1	.	.	7.9µM	.	.	.
CCOc1ccc(NC(=O)C2CCN(C(=O)N3CC(C)Oc4ccc(Cl)cc43)CC2)cc1 (stereo not given)	-	.	-	-	.	.
CCc1cc(C(=O)OC)c(NC(=O)CN2CCN(C(=O)c3ccco3)CC2)s1	-	-	?	?	.	-
CN(Cc1ccccc1)C(=O)c1ccc(NC(=O)Cc2ccc(NC(=O)C3CCCN(C(=O)CCc4ccccc4)C3)cc2)cc1 (stereo not given)	-67	.	.	?	2.2µM	.
O=C(Nc1cc(Cl)ccc1N1CCOCC1)c1ccc(Br)o1	.	-	-	-	-	-
Cc1cccc(N2CCN(C(=O)c3nn(C)c4c3CSc3ccccc3-4)CC2C)c1 (stereo not given)	-61.6	.	-	-	.	-
C[C@H]1[C@@H](NS(=O)(=O)c2ccc(-c3ccccc3)cc2)CC[C@@]23CCCN2C(=O)CCC[C@@H]13	-	.	.	.	.	.
OC(COCc1ccc(Cl)cc1)CN1CCN(CC(O)COCc2ccc(Cl)cc2)CC1 (stereo not given)	?	-	?	?	11µM	?
COc1ccc(N(CC(O)Cn2nnc3ccccc32)S(=O)(=O)c2ccc(C)cc2)cc1 (stereo not given)	-61.5	-	-	.	-	?
CC(C)CCCC(C)C1CCC2C3CC(=O)[C@H]4CC(O)CC[C@]4(C)C3CC[C@@]12C (stereo not given in full)	.	.	.	-	.	.
CCc1ccc(C(O)(CC(C)C)C(CN2CCOCC2)c2ccccc2)cc1 (stereo not given)	-89.9	-	.	?	?	.
COc1cc2c(cc1NC(=O)COC(=O)[C@@H](NC(=O)c1ccccc1)C(C)C)oc1ccccc12	-	-	-	-	7.1µM	?
CC(=O)N1CCN(c2ccc(NC(=O)c3ccc(Cl)cc3)cc2)CC1	-	-	.	-	-	.
Cc1ccc(CCNC(=O)c2ccc(CSc3nc4ccncc4n3Cc3ccc(F)cc3)cc2)cc1	-69.6	.	.	?	.	?
COc1ccc(NC(=O)c2cc3ccccc3cc2OC)cc1OC	-	-	.	-	11.2µM	.
Cc1ccc(CN2C(=O)C(=O)c3cc(Br)cc(C)c32)cc1	-103	.	?	?	.	?
COc1cccc(NC(=O)Nc2cc(-c3cn4cccnc4n3)ccc2C)c1	-	.	?	-	.	-
NC(=O)c1ccccc1NC(=O)CN1CCCCCC1	-	-	?	-	-	-
COC(=O)C/C=C/[C@@H](C)[C@@H](/C=N/OC[C@@H](O)COCc1ccco1)NS(=O)(=O)c1ccc(C)cc1	.	.	.	.	.	-
O=S(=O)(Nc1ccc(-c2ccc(N3CCCCC3)nn2)cc1)c1ccc(OC(F)(F)F)cc1	-	.	-	-	.	.
Cc1cc(C)c2nc(N(CCCN(C)C)C(=O)c3ccc4c(c3)OCCO4)sc2c1	?	-	?	-	11µM	?
